GDH-TPI counter-1 – counter-screen for M. tuberculosis FBA inhibitors: GDH-TPI coupled enzymes. GDH-TPI coupled enzyme counterscreen, NADH absorbance. inhibition, % at 4.8 µM. 360,000 tested, 1.2% active;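 also: 0% = DMSO wells and 100% = wells lacking the enzyme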
SARS 3CLpro inh – SARS-CoV 3CLpro protease inhibition. P0C6X7. recombinant SARS-CoV 3CLpro, quenched FRET peptide cleavage. inhibition, % at 6 µM. 290,000 tested, 0.14% active. AID 1706; in the data active = inhibition above about 12%
VHR inh abs – DUSP3 (human) phosphatase inhibition. inhibition, % at 13.3 µM. AID 1654. 290,000 tested, 0.52% active. recombinant VHR phosphatase, pNPP absorbance. P51452; in the data active = inhibition above about 50%
Mtb FBA inh – inhibitors of M. tuberculosis fructose-bisphosphate aldolase | P9WQA3 | purified M. tuberculosis FBA, fluorescence read-out | inhibition, % at 1 µM | 360,000 tested, 2.3% active; in the data active = inhibition above about 27%;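 also: 0% = vehicle and 100% = reference inhibitor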
RecA splice inh – blocks M. tuberculosis RecA intein splicing. P9WHJ3. cell-free RecA intein splicing, fluorescence. inhibition, % (test concentration not listed). 290,000 tested, 0.75% active; in the data active = inhibition above about 30%;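 also: 0% = vehicle wells and 100% = reference inhibitor control wells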
Target sequence (P9WHJ3 whole entry, looked up, canonical isoform): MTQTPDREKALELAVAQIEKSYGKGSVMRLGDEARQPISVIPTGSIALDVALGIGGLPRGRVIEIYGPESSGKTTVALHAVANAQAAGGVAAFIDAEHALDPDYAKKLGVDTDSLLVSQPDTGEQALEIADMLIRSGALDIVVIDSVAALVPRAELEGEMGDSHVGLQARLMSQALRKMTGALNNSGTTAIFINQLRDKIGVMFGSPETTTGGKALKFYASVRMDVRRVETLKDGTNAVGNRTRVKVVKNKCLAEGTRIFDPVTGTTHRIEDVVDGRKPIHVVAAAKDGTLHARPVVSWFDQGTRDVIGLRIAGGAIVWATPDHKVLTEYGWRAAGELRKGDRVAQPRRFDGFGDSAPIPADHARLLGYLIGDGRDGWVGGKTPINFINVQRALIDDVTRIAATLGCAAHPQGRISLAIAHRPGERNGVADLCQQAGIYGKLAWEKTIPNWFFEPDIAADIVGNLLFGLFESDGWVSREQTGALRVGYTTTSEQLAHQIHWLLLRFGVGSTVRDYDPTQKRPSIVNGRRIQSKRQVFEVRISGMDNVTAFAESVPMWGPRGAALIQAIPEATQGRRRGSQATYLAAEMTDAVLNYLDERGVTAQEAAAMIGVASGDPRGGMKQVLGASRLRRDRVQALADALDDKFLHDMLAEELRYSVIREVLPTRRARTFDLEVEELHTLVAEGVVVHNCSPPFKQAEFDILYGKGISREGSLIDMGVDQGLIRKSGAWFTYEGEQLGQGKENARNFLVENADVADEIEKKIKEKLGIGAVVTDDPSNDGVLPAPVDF
CCHFV vOTU inh – blocks the CCHF virus ovarian tumor domain protease | CCHFV vOTU protease, Pep-AMC fluorescence | inhibition, % at 11.5 µM | 370,000 tested, 0.55% active; also: 0% = vehicle wells with enzyme and 100% = no enzyme wells
Mtb FBA confirm – Mtb FBA inhibition, confirmed; shares compounds with Mtb FBA inh; purified M. tuberculosis FBA, fluorescence read-out; 5,600 tested, 78% active; inhibition, % at 1 µM; in the data active = inhibition above about 27%;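 also: 0% = vehicle wells and 100% = reference inhibitor wells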
GDH-TPI counter-2 – inhibits GDH-TPI coupling enzymes, flagging Mtb FBA hits; shares compounds with Mtb FBA inh; GDH-TPI coupled enzyme counterscreen, fluorescence; inhibition, % at 1 µM; 5,600 tested, 81% active; in the data active = inhibition above about 10%
Starred values were filed as active, the others as inactive; nt = no result shown; + = active, no number. Rows were chosen to be rich in hits. Some 4.7% of all compounds tested hit in one or more screens of this group. Rule as the data show it, unless noted: active = inhibition above about 30%; inactive = the rest.

SMILES	GDH-TPI counter-1	SARS 3CLpro inh	VHR inh abs	Mtb FBA inh	RecA splice inh	CCHFV vOTU inh	Mtb FBA confirm	GDH-TPI counter-2
O=C1Cc2cc(O)ccc2O1	4.3	nt	nt	-4.7	nt	-20.8	nt	nt
O=Nc1ccc(Br)cn1	nt	nt	nt	nt	nt	3.4	nt	nt
c1ccc(-c2cnc(-c3cccnc3)o2)cc1	5.1	-0.5	29.9	92.7*	nt	-5.0	191.7*	155.1*
CCC(=O)N1CCc2cc(Br)c(S(=O)(=O)NC3CCN(Cc4ccccc4)CC3)cc21	nt	nt	nt	nt	nt	-7.8	nt	nt
COC(=O)C1=C(C)NC2=C(C(=O)CCC2)C1c1cn(Cc2ccc(Br)cc2)nc1-c1ccccc1 (stereo unspecified)	9.7	4.5	17.4	27.8*	-80.4	-26.2	41.4*	29.8*
Cc1cccc(-n2cc(-c3ccccc3)[nH]c2=S)c1	-0.4	0.5	23.9	0.1	3.7	0.7	nt	nt
CCc1cc(=O)oc2cc(OCc3nn[nH]n3)ccc12	7.6	1.8	3.1	30.5*	1.5	nt	+	+
COc1ccc(CNS(=O)(=O)c2cc(Cl)ccc2N2CC[C@@H](O)C2)cc1	nt	nt	nt	nt	nt	-6.5	nt	nt
CC(C)C[C@H](NC(=O)OC(C)(C)C)C(=O)N[C@@H](CO)[C@H](O)[C@@H]1C[C@@H]1C(=O)NC1CCCCC1	0.0	-7.9	12.7	6.9	0.5	8.5	nt	nt
CCc1ccc(Nc2ncc3c(n2)CC(C)CC3=O)cc1 (stereo unspecified)	1.2	4.5	12.2	-0.7	-1.9	10.2	nt	nt
O=C(Nc1ccc(-c2nc3ccccc3o2)cc1)C1CCCO1 (stereo unspecified)	17.8	-5.6	2.9	34.3*	3.6	-7.6	-3.1	-1.8
CC(=O)Nc1cccc(-c2cn3ccc(C)cc3n2)c1	11.9	-4.6	20.8	49.7*	0.2	-17.1	+	+
O=C(COC(=O)c1ccccc1NCCO)NCC1CCCCC1	7.0	nt	nt	71.2*	nt	-91.8	100.5*	75.6*
c1csc(-c2nc3ccccn3c2NC2CCCCC2)c1	7.9	2.4	30.1	42.9*	-8.0	-48.6	0.7	-4.0
CC(C)N1CCCC(C)(C(=O)Nc2ccccc2)C1 (stereo unspecified)	7.1	nt	nt	-0.9	nt	-5.6	nt	nt
CCCN1C(=O)c2ccccc2NC1c1ccc(C)cc1 (stereo unspecified)	3.2	4.7	-7.5	77.8*	3.4	-84.5	5.0	-2.0
O=C(Nc1ccc2ccccc2c1)N1CCN(c2ncccc2C(F)(F)F)CC1	-2.5	4.8	15.1	36.5*	2.8	3.8	-9.2	-5.4
COc1cc2sc3cc(NCC[C@@H]4CCCN4C)ccc3c(=O)c2cc1OC	41.8*	nt	nt	31.9*	nt	-39.4	+	193.8*
CC1=C(C(=O)OC(C)C)C(c2cccnc2)C2=C(CC(C)(C)CC2=O)N1 (stereo unspecified)	13.4	2.2	26.7	79.2*	-61.3	-80.3	30.9*	38.1*
CCOC(=O)c1c(NC(=O)CSc2nnc(-c3c[nH]c4ccccc34)n2C)sc2c1CCCC2	-2.7	0.3	-3.6	2.2	-0.3	-9.5	nt	nt
Cc1cccc(OC(=O)Nc2ccc(C(=O)O)c(O)c2)c1	15.9	nt	nt	29.1*	nt	-8.0	+	179.5*
Cc1csc2nc3cc(C(N)=O)ccc3c(=O)n12	11.4	nt	30.1	71.6*	-96.0	-54.2	+	+
CCOC(=O)N1CCN(C(=O)CS(=O)Cc2nc(-c3ccc(OC)c(OC)c3)oc2C)CC1 (stereo unspecified)	10.3	-3.2	-10.2	10.0	-0.8	1.8	nt	nt
Cc1c(OCc2nn[nH]n2)ccc2c(-c3ccccc3)cc(=O)oc12	19.3	0.4	6.7	2.1	4.9	-4.3	nt	nt
CCOc1ccc(NC(=O)CN(C)C(=O)c2cc(-c3ccc(OC)cc3)nc3ccccc23)cc1OCC	9.5	nt	nt	27.6*	1.7	-23.2	50.6*	38.6*
SMILES	GDH-TPI counter-1	SARS 3CLpro inh	VHR inh abs	Mtb FBA inh	RecA splice inh	CCHFV vOTU inh	Mtb FBA confirm	GDH-TPI counter-2
CC(C)C[C@H](NC(=O)N1CCn2c1nc1ccccc12)C(=O)N[C@H](Cc1ccccc1)C(=O)O	3.9	-3.7	12.7	0.8	-0.9	5.2	nt	nt
O=C(CN1CCN(c2ccccc2O)CC1)NC(c1ccccc1)c1ccccc1	1.9	-3.1	17.7	-2.7	9.2	-10.1	nt	nt
CC1Cc2c([nH]c3ccccc23)C(=O)N1 (stereo unspecified)	8.6	-1.5	40.2	32.2*	0.8	-12.6	+	148.2*
Cc1nc2nc(SCC(=O)NCCCN3CCCCCC3)nn2c(C)c1Cc1ccccc1	0.4	-0.8	17.1	0.9	nt	4.5	nt	nt
Cc1cccn2c(=O)c3cc(C#N)c(=O)n(Cc4cccnc4)c3nc12	6.4	nt	6.7	110.9*	nt	-78.4	86.9*	71.0*
CCCN1C(=O)c2ccccc2NC1c1ccc(OC)cc1OC (stereo unspecified)	0.0	2.9	8.1	80.9*	0.0	-82.4	44.9*	43.1*
C=CCN(CC#CC(=C)C)CC1CC1	nt	nt	nt	nt	nt	-0.9	nt	nt
COc1cccc(-c2ccc(C#N)c(=O)[nH]2)c1	18.9	-0.7	7.8	111.2*	-0.7	-54.2	+	+
COC(=O)C1=C(C)N(C)C(C)=C(C(=O)OC)C1c1ccsc1	4.5	-2.9	17.9	0.0	7.9	4.5	nt	nt
O=C(Nc1ccccc1Cl)C(Cl)C(=O)c1ccccc1 (stereo unspecified)	1.3	2.3	2.7	-2.9	nt	14.4	nt	nt
CS(=O)(=O)Nc1ccccc1C(=O)NC1CC2CCC1C2 (stereo unspecified)	4.3	2.3	23.9	37.3*	6.9	-14.3	65.5*	49.3*
O=c1[nH]c2cc3c(cc2cc1CN(CCCO)Cc1nnnn1Cc1ccc(F)cc1)OCO3	24.4	-4.1	31.1	35.9*	-13.3	-9.9	35.4*	29.8*
NC(=O)COC(=O)CC1CC2CCC1C2 (stereo unspecified)	-2.9	-2.6	9.0	1.3	0.9	0.5	nt	nt
CC(=O)c1cccc(OCc2cc(C(=O)N(C)C(C)c3ccccn3)no2)c1 (stereo unspecified)	-10.2	0.4	17.5	1.8	-0.7	17.9	nt	nt
COc1ccc(Cc2nnc(NC(=O)Nc3ccccc3F)s2)cc1OC	4.1	-1.0	12.2	-2.4	-2.8	-4.9	nt	nt
CCN1CCN(Cc2c(O)ccc3c(=O)c(-c4ccc(OC)c(OC)c4)c(C)oc23)CC1	22.4	-1.1	3.6	41.2*	-1.0	-44.5	62.3*	50.6*
COc1ccccc1-c1cc2c(c3c1ccn3C)C1CCC2O1 (stereo unspecified)	nt	nt	nt	72.8*	nt	-12.8	127.4*	104.3*

Screening results deposited in PubChem by several laboratories.
